PLK1 PBD block = qHTS for Inhibitors of PLK1-PDB (polo-like kinase 1 - polo-box domain): Primary Screen. Serine/threonine-protein kinase PLK1 (Homo sapiens), P53350. Plk1 PBD binding of FITC phosphopeptide, fluorescence polarization. Potency, µM, for the others: max response, negative = inhibition, usual class: inhibitors. 360,000 tested, 2.8% active. AID 720504, 2013; also: potency is read from the fitted curve at half-maximal effect; series mostly up to about 57 µM; nearly all actives have a fitted effect of over 65% in size
USP2a block = qHTS Assay for Inhibitors of Ubiquitin-specific Protease USP2a Using CHOP2 as the Reporter; 330,000 tested, 0.01% active; Potency, µM (series often up to 38.3 µM), inactives show at the top dose activity change, negative = inhibition, hits mostly inhibitors; USP2 core, Ub-CHOP2 coupled fluorogenic reporter, 485/531; Ubiquitin carboxyl-terminal hydrolase 2 (Homo sapiens), O75604;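 also: potency is read from the fitted curve at half-maximal effect; plate controls were DMSO wells for no effect and full inhibition by NEM control for full effect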
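USP2 core (10nM final) preincubated 30min RT with compound in 20mM Tris-HCl pH 8.0, 2mM CaCl2, 2mM beta-mercaptoethanol, 0.05% CHAPS; 25nM Ub-CHOP2 plus 25nM reporter substrate added, fluorescence (Ex485/Em531) read after 60min.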
USP1 inh = Inhibitors of USP1/UAF1: Primary Screen; recombinant USP1/UAF1, Ub-Rhodamine cleavage fluorescence; Potency, µM (top dose mostly 57.1 µM), for the others: at the highest dose activity change, negative = inhibition, actives largely listed as inhibitors; Ubiquitin carboxyl-terminal hydrolase 1 (Homo sapiens), O94782; 390,000 tested, 0.23% active; also: potency is read from the fitted curve at half-maximal effect; nearly all actives have a fitted effect of over 60% in size
Target sequence (O94782 whole entry, looked up): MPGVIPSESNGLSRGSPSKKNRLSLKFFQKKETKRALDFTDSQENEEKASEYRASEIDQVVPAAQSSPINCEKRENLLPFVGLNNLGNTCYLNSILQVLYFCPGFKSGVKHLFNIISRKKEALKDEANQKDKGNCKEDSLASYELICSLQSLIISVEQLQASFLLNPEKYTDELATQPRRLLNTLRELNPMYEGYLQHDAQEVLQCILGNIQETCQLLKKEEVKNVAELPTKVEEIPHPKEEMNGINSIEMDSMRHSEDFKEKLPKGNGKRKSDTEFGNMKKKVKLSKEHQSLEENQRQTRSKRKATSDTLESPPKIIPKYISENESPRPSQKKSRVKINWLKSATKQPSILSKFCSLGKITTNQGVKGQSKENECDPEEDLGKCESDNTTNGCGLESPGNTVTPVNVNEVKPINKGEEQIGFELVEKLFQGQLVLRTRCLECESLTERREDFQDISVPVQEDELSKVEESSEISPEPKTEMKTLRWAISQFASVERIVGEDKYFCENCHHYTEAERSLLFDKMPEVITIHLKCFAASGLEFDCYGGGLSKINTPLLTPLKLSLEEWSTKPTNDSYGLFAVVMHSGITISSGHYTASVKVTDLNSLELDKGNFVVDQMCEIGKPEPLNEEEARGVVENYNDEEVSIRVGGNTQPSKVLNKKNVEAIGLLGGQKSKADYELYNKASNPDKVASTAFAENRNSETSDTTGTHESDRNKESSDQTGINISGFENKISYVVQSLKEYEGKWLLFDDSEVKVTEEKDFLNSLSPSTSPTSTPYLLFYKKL
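1 nM enzyme complex + cpd, 15 min RT; start with Ub-Rho 150nM final; kinetic fluorescence ex 480/em 540, 6 reads q60 s. Buffer 50mM HEPES pH 7.8, 0.5mM EDTA, 0.1 mg/ml BSA, 1mM TCEP, 0.01% Tween-20.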
WRN inhibitor = qHTS for Inhibitors of WRN Helicase; Bifunctional 3'-5' exonuclease/ATP-dependent helicase WRN (Homo sapiens), Q14191; WRN helicase unwinding, fluorescent forked duplex, kinetic; Potency, µM (top dose mostly 114 µM), without a hit: at the highest dose activity change, negative = inhibition, actives largely listed as inhibitors; 360,000 tested, 0.46% active; also: potency is read from the fitted curve at half-maximal effect; nearly all actives have a fitted effect of over 55% in size
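Kinetic red-fluorescence monitoring (525/598 nm) tracks WRN helicase activity after 100 nM fluorophore-quencher forked duplex and 2 mM ATP are added to 20 nM enzyme pretreated 15 min at room temperature with compound.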
PI5P4K alpha inh = qHTS for Inhibitors of phosphatidylinositol 5-phosphate 4-kinase (PI5P4K); Phosphatidylinositol 5-phosphate 4-kinase type-2 alpha (Homo sapiens), P48426; PI5P4Kalpha enzyme, ADP-Glo luminescence, 60 min; hits give low values; 330,000 tested, 1.2% active; max response, %; active = max response of -50% or lower; inconclusive = between -30% and -50%; inactive = -30% or higher; also: value at the top dose of about 77 µM
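Enzyme plus substrate dispensed, test compounds pinned in, then ATP (5 microM final) added. After 60 min at RT, ADP-Glo reagent 1 for 45 min and reagent 2 for 30 min preceded luminescence imaging.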
* = called active by the depositor; [ ] = remark or other dose. Only some compounds are listed: those with a hit (about 3.3% of all), similar ones and a draw of the others. Unless noted, calls follow the shape of the dose curve; as a rule, active = well fitted curve in the direction sought with a large enough effect; inconclusive = small, poorly fitted or top-dose-only effect, or another doubt; inactive = no such curve, though single readings can be large; an effect the other way counts as inactive or inconclusive. Unless noted, % is scaled to controls: 0 for no effect and ±100 for the full control effect.

Screening C/C(=N/NS(=O)(=O)c1ccc(C)cc1)c1cccc(NC(=O)c2cccc(Cl)c2)c1 returned PLK1 PBD block -9.6%, USP2a block -5.4%, USP1 inh -16.8%, WRN inhibitor -32.0% and PI5P4K alpha inh 1.0.
Screening CCOC(=O)c1sc(N)c(C(=O)OCC)c1C returned PLK1 PBD block -14.7%, USP2a block -1.0%, USP1 inh -1.5%, WRN inhibitor -10.5% and PI5P4K alpha inh 3.7.
Screening CC1CCC(NC(=O)CCS(=O)(=O)c2ccc3c(c2)NC(=O)CS3)CC1 (centres undefined) returned PLK1 PBD block -4.5%, USP2a block 1.4%, USP1 inh -10.4%, WRN inhibitor -1.5% and PI5P4K alpha inh 1.7.
`N#C/C(C(=O)N1CCCCC1)=C1\Nc2ccccc2S1` gave PLK1 PBD block -14.5%, USP2a block -0.4%, USP1 inh -15.8%, WRN inhibitor -13.4% and PI5P4K alpha inh -14.0.
C=CCc1cccc2cc(C(=O)Nc3ccc(F)cc3)c(=O)oc12 was read as PLK1 PBD block -12.0%, USP2a block 0.5%, USP1 inh -9.0%, WRN inhibitor 6.8% and PI5P4K alpha inh -4.7.
Cc1ccc(NC(=S)NNC(=S)Nc2cccc(C(F)(F)F)c2)cc1 was read as PLK1 PBD block 18.9µM*, USP2a block 1.8%, USP1 inh -23.9%, WRN inhibitor 3.0% and PI5P4K alpha inh -29.0.
`CCc1ccccc1NC(=O)C(=O)NCC(c1cccnc1)N1CCN(c2ccccc2F)CC1` (centres undefined) gave USP1 inh 0.4%.
`Cc1ccc(Cc2nc3ccccc3nc2SCC(=O)N2CCCCC2)cc1` gave USP1 inh -17.0%.
O=C(Nc1ccc2c(c1)OCO2)c1ccc(Cl)cc1Cl was read as PLK1 PBD block -1.8%, USP2a block 3.7%, USP1 inh -9.3%, WRN inhibitor -6.5% and PI5P4K alpha inh -1.7.
Screening CCCN(CCC)C(=O)c1nn(C)c2c1CSc1ccc(C)cc1-2 returned USP1 inh -18.0%.
`COc1cc(Cl)c(NC2=CC(=O)C(=O)c3ccccc32)c(OC)c1` gave PLK1 PBD block -3.2%, USP2a block -0.3%, USP1 inh 28.2µM*, WRN inhibitor 7.7% and PI5P4K alpha inh -7.2.
Screening CCOC(=O)c1c(C)[nH]c(C(=O)COC(=O)COc2ccccc2C=O)c1C returned PLK1 PBD block 18.9µM*, USP2a block 0.6%, USP1 inh -10.0%, WRN inhibitor 0.1% and PI5P4K alpha inh -12.0.
`O=C(CSc1nnnn1-c1ccccc1)NC(=O)NCc1ccco1` gave PLK1 PBD block -11.3%, USP2a block -0.8%, USP1 inh -3.6%, WRN inhibitor -20.3%[11.6 µM] and PI5P4K alpha inh -60.5*.
CCOc1cc(NC(=O)c2ccccn2)c(OCC)cc1NC(=O)c1ccccc1 was read as PLK1 PBD block -4.3%, USP2a block 0.4%, USP1 inh -5.0%, WRN inhibitor 13.2% and PI5P4K alpha inh -5.3.
Screening COc1ccc(CCNC(=S)NC2CCN(Cc3ccccc3)CC2)cc1 returned PLK1 PBD block 29.9µM*, USP2a block 1.0%, USP1 inh -6.0%, WRN inhibitor -14.4% and PI5P4K alpha inh -4.3.
For CCOC(=O)CCc1c(C)nc(SCc2ccc(C(=O)O)cc2)c(C#N)c1C the results were PLK1 PBD block -17.2%, USP2a block 0.8%, USP1 inh -2.0%, WRN inhibitor 8.4% and PI5P4K alpha inh -7.4.
`COc1ccc(Nc2cc(C)c3cc(NC(=O)c4cc(OC)cc(OC)c4)ccc3n2)cc1` gave USP1 inh -24.6%.
For C=CCN(c1ccccc1)S(=O)(=O)c1cccc(C(=O)NNC(=O)c2ccccc2O)c1 the results were PLK1 PBD block -7.4%, USP2a block -1.3%, USP1 inh -5.1%, WRN inhibitor -24.1% and PI5P4K alpha inh -55.6*.
COc1ccc(-c2cc(C(=O)Nc3cc(C)nn3-c3ccccc3)no2)cc1OC was read as PLK1 PBD block 37.7µM*, USP2a block 1.4%, USP1 inh -1.6%, WRN inhibitor 0.8% and PI5P4K alpha inh 2.2.

Screens: PubChem, National Center for Advancing Translational Sciences (NCATS)
